Screening results deposited in PubChem by several laboratories.
PfHsp40 yeast: rescue of PfHsp40-mediated yeast toxicity. growth rescue, % at 12.5 µM. 340,000 tested, 0.68% active. S. cerevisiae expressing PfHsp40, growth rescue, ATP luminescence; in the data active = growth rescue above about 28%, passing the limit was not always enough; inconclusive = no clear call, values can overlap the other calls;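 also: yeast W303a lacking pdr1 and pdr3 grown in galactose medium; growth measured after three days at 30 °C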
3CLpro inhibitor: SARS-CoV 3CLpro protease inhibition; P0C6X7; recombinant SARS-CoV 3CLpro, quenched FRET peptide cleavage; inhibition, % at 6 µM; 290,000 tested, 0.14% active; AID 1706; in the data active = inhibition above about 12%
BJeLR viability: kills HRASV12-expressing BJeLR cells. inhibition, % (concentration not given with the values). 300,000 tested, 0.17% active. BJeLR (HRASV12) viability, CellTiter-Glo ATP luminescence, 48 h; in the data active = inhibition above about 50%; inconclusive = no clear call, values can overlap the other calls
Sa ugtP lethal: kills S. aureus RN4220 lacking UgtP | S. aureus RN4220 ugtP deletion, OD600 growth, 16 h | growth inhibition, % (concentration not given with the values) | 330,000 tested, 0.54% active | AID 1259309; in the data active = growth inhibition above about 68%
RN4220 kill: kills Staphylococcus aureus RN4220 | 330,000 tested, 0.33% active | S. aureus RN4220 growth, OD600, 16 h | AID 1259311 | inhibition, % (test concentration not listed); in the data active = inhibition above about 85%
Of the large screens only hits and unclear results are named; the others gave an inactive call. Compounds with a hit are over-represented: about 1.3% of the library has one in this group of screens.

CCC(C(=O)Nc1cccc(C(F)(F)F)c1)c1ccccc1 (stereo unspecified)	3CLpro inhibitor 12.9
CCc1ccccc1NCC(=O)Nc1ccc(Cl)c(C(F)(F)F)c1	PfHsp40 yeast inconclusive, Sa ugtP lethal 90
O=Nc1c(O)[nH]c2ccc(Cl)c(Cl)c12	none (no result: 3CLpro inhibitor, BJeLR viability)
Cc1ccc(CN2CC(C(=O)N3CCN(S(=O)(=O)c4ccc(C(C)C)cc4)CC3)CC2=O)cc1 (stereo unspecified)	none (no result: 3CLpro inhibitor)
O=C(/C=C/c1c(F)cccc1Cl)c1ccc(O)cc1	PfHsp40 yeast 37
COc1ccc(C=NNC(=O)c2cc(O)c(O)c(O)c2)cc1COc1ccc(C(=O)OCC(C)C)cc1	Sa ugtP lethal 99 (no result: PfHsp40 yeast, 3CLpro inhibitor, BJeLR viability)
Cc1cc(C)c(OCC(=O)Nc2ccc(NC(=O)c3ccco3)cc2)c([N+](=O)[O-])c1	none (no result: BJeLR viability)
O=C(NCC1CCCO1)c1nn2cccnc2c1Cl (stereo unspecified)	none
CCc1ccc(N2C(=O)CN(Cc3ccc(OC)c(OC)c3)C2=S)cc1	PfHsp40 yeast 31
O=C(CCN1C(=O)c2ccccc2C1=O)N1CCOCC1	none
O=C(/C=C/c1ccco1)NC(=S)Nc1ccccc1N1CCOCC1	Sa ugtP lethal 98
CCc1ccc(OCc2n[nH]c(=S)n2Cc2ccccc2)cc1	PfHsp40 yeast 101
Cc1ccc(NC(=O)c2c([N+](=O)[O-])cnn2C)cc1C	none
O=C1CC(N2CCCc3ccccc32)C(=O)N1c1ccccc1 (stereo unspecified)	none
CC(=O)OCC1=C(C(=O)O)N2C(=O)C(NC(=O)CC(C)c3ccccc3)C2SC1 (stereo unspecified)	Sa ugtP lethal 94, RN4220 kill 100 (no result: 3CLpro inhibitor, BJeLR viability)
CCSc1nnc(NC(=O)c2nc(-c3ccccc3)n(-c3ccccc3)n2)s1	PfHsp40 yeast 126
CSc1nc2c(c(-c3ccccc3)c1C#N)CCC2	Sa ugtP lethal 83.4
Cc1cc(C(=O)N/N=C/c2cccc([N+](=O)[O-])c2)c(C)n1-c1ccccc1	none (no result: Sa ugtP lethal, RN4220 kill)
Cc1cccc(NC(=S)NNC(=O)c2cc3c(s2)CCC(C)C3)c1C (stereo unspecified)	PfHsp40 yeast 31
O=C(NCCOc1cccc(Oc2ccccc2)c1)c1cc(-n2cnnc2)ccc1Cl	none
CN(C)CCNC(=O)C(=O)Nc1ccc2c(c1)N(S(=O)(=O)c1cccs1)CCC2	none (no result: 3CLpro inhibitor)
COc1ccccc1OCc1csc(N)n1	none
CCC(=O)C1=C(O)C(c2cccc(Oc3ccccc3)c2)CCC1=O (stereo unspecified)	PfHsp40 yeast 211
Cc1ccn2c(=O)nc(SCC(=O)NCc3ccco3)nc2c1	none (no result: 3CLpro inhibitor)
CCCC(=O)Nc1cccc2c1CCCC2	none
CCOC(=O)CSc1nnc(CNC(=O)c2cccc(C)c2)n1C	PfHsp40 yeast 47
O=C(NC(=S)NCc1ccco1)c1cccc(Cl)c1	none (no result: Sa ugtP lethal, RN4220 kill)
CC(=O)OCC1=C(C(=O)O)N2C(=O)C(NC(=O)C(C)Cn3cc(Cl)cn3)C2SC1 (stereo unspecified)	Sa ugtP lethal 100, RN4220 kill 100
COc1ccc(C(=O)NC(=S)Nc2ccc(N3CCOCC3)cc2)cc1Cl	Sa ugtP lethal 99
C/C(=N\Nc1nccnc1Cl)c1ccc(F)cc1	none (no result: Sa ugtP lethal, RN4220 kill)
COc1ccc(/C=C2\SC(=S)N(NS(=O)(=O)c3ccc(C)cc3)C2=O)c(OC)c1	none (no result: Sa ugtP lethal, RN4220 kill)
COc1ccc(-c2nc(N3CCN(C)CC3)sc2-c2ccc(OC)cc2)cc1	Sa ugtP lethal 99
CCCc1nc2c(=O)n(C)c(=O)nc-2n(C)n1	PfHsp40 yeast 125 (no result: BJeLR viability)
O=S(=O)(Nc1ccc(Cl)cn1)c1ccc2c(c1)OCCO2	none (no result: 3CLpro inhibitor)
Cc1ccn(CC(=O)NN=Cc2cc([N+](=O)[O-])ccc2O)n1	Sa ugtP lethal 83, RN4220 kill 93 (no result: PfHsp40 yeast, 3CLpro inhibitor, BJeLR viability)
CC(OC(=O)CN1C(=O)NC2(CCCC2)C1=O)C(=O)c1ccc(C(C)(C)C)cc1 (stereo unspecified)	none (no result: 3CLpro inhibitor)
Clc1ccc(C(Cn2ccnc2)OCc2csc3c(Cl)cccc23)c(Cl)c1 (stereo unspecified)	PfHsp40 yeast 80, Sa ugtP lethal 96, RN4220 kill 99 (no result: 3CLpro inhibitor, BJeLR viability)
Nc1cc(Cl)ccc1Oc1ccc2ccccc2c1	Sa ugtP lethal 95
O=C(Nc1ccccc1N(C(=O)c1ccco1)S(=O)(=O)c1cccs1)c1ccco1	PfHsp40 yeast 41
Cc1cccc(-n2c(/C=C/c3ccc([N+](=O)[O-])o3)nc3ccccc3c2=O)c1	Sa ugtP lethal 99
CSC(=S)N/N=C/c1ccc(Br)cc1	none (no result: Sa ugtP lethal, RN4220 kill)
Cc1ccc(C(=O)c2c3ccccc3[n+]([O-])n2[C@@H](C)C(N)=O)cc1	none (no result: 3CLpro inhibitor, Sa ugtP lethal, RN4220 kill)
COc1ccccc1C(=O)NCCSCc1c(F)cccc1Cl	none
CCOc1cccc(/C=C/c2ccc3cccc(O)c3n2)c1OC	PfHsp40 yeast 168 (no result: Sa ugtP lethal, RN4220 kill)
CCCCCCn1cc(C(=O)O)c(=O)c2cc(F)c(N3CCN(C(=O)OCC)CC3)cc21	none
CCOC(=O)C1CCN(C(=O)CSc2n[nH]c(=O)[nH]c2=O)CC1	none
FC(F)(F)c1cc(-c2cccs2)nc(N2CCOCC2)n1	none
CC(=O)N1CCN(c2ccc(NC(=O)c3ccc4c(c3)OCO4)cc2)CC1	PfHsp40 yeast 106
Cc1nc2ccccn2c1C(=O)NN=Cc1ccc([N+](=O)[O-])cc1	none (no result: PfHsp40 yeast, 3CLpro inhibitor, BJeLR viability)
O=C(C=Cc1ccco1)NC(=S)Nc1cc(C(F)(F)F)ccc1N1CCOCC1	Sa ugtP lethal 96 (no result: PfHsp40 yeast, 3CLpro inhibitor, BJeLR viability)
CC1CCc2c(sc3nc(C(C)(C)C)nc(N4CCN(C(=O)CCl)CC4)c23)C1 (stereo unspecified)	BJeLR viability 85 (no result: Sa ugtP lethal, RN4220 kill)
CCOc1ccccc1CN1CCC(N2CCOCC2)CC1	none
O=C(CN1CC[n+]2c(-c3ccccc3)csc21)c1ccc(Br)cc1	none (no result: PfHsp40 yeast)
Nc1nc(N)c2c(ccc3nccc32)[nH]1	BJeLR viability 66 (no result: Sa ugtP lethal, RN4220 kill)
N/C(=N\N=Cc1ccc(Br)cc1)NN=Cc1ccc(Br)cc1	Sa ugtP lethal 100, RN4220 kill 101 (no result: PfHsp40 yeast, 3CLpro inhibitor, BJeLR viability)
CCCCN(CCCC)C(=O)c1cn(CC)c2cc(N3CCN(C)CC3)c(F)cc2c1=O	Sa ugtP lethal 97, RN4220 kill 93
CCCCCCCCCn1ccc(=N)cc1	Sa ugtP lethal 100
Oc1c(Cl)cc(Cl)cc1/C=N/NC(=S)NC1CC2C=CC1C2 (stereo unspecified)	PfHsp40 yeast 132 (no result: Sa ugtP lethal, RN4220 kill)
O=c1[nH]c2ccccc2nc1-c1ccccc1	none
CCn1c(=O)c(C(=O)NNC(=O)c2ccccc2Cl)c(O)c2ccccc21	PfHsp40 yeast 34
O=C(Nc1ccccc1)c1ccccc1NS(=O)(=O)c1ccc(Cl)s1	Sa ugtP lethal 92, RN4220 kill 87
O=c1c2cc(Cl)ccc2nc(-c2ccccc2)n1O	PfHsp40 yeast 195.0
COc1ccc(-c2coc3cc(OC)cc(O)c3c2=O)cc1	none (no result: Sa ugtP lethal, RN4220 kill)
CC(C)CCCN1C(N(C)C)=NC[C@@H]1C	none (no result: 3CLpro inhibitor, BJeLR viability, Sa ugtP lethal, RN4220 kill)
Clc1ccc(C[n+]2csc3ccccc32)cc1	Sa ugtP lethal 100, RN4220 kill 87 (no result: BJeLR viability)
O=c1c(-c2n[nH]c(=S)n2-c2ccccc2)cccn1Cc1cccc(Cl)c1	none
